Measurements taken from PubChem BioAssay (NCI).
The panel holds about 83,000 compounds, 20% with a hit somewhere; the sample as a whole holds those more often.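 The endpoint reported here, percent growth, reads 100 for growth as untreated, 0 for no net growth and -100 for all cells dead.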 Values without a mark were called inactive. Activity calls are given as the source filed them. Rule for the calls: active = growth percent below 10; inactive = the rest.

test system: OVCAR-3 ovarian; assay: NCI-60 one-dose screen, 48 h (100 = growth as untreated, 0 = no growth, -100 = all killed); conditions: 10 µM

Compound	growth
Cc1ccc(C(=O)N/C(=C2/OCCN2C)[P+](c2ccccc2)(c2ccccc2)c2ccccc2)cc1	54.5%
CN(C)c1ccc(/C=C/c2nc3ccccc3c(=O)n2CC(=O)Nc2ccc(Cl)cc2)cc1	42.2%
Cc1ccc(CNC(=O)Cc2ccc3c(c2)CN(C2CCC(=O)NC2=O)C3=O)cc1 (stereo not drawn)	6.03% (active)
Cc1ccn2c(C(=O)c3ccccc3)cc(-c3cc(-c4ccc(N(C)C)cc4)c(C#N)c(N)n3)c2c1	58.2%
CCOP(=O)(OCC)O[C@H]1CCC(=O)[C@@H]2[C@H]1[C@H]1C[C@@H]3[C@@]4(C)CCCC(C)(C(=O)OC)[C@@H]4CC[C@@]23C=C1C(C)C (stereo partly drawn)	67.7%
C#CCNC(=O)CCC(=O)OC[C@]12CC[C@@H](C(=C)C)[C@@H]1C1CC[C@@H]3[C@@]4(C)CCCNC(C)(C)[C@@H]4CC[C@@]3(C)[C@]1(C)CC2 (stereo partly drawn)	-71% (active)
C/C(=N\N=C\c1ccc(N(C)C)cc1)c1ccc2c(c1)Nc1ccccc1S2	44.5%
O=C(Nc1ccc(Cl)c([N+](=O)[O-])c1)Nc1ccc(Cl)c([N+](=O)[O-])c1	9.61% (active)
COc1ccc(CN2[C@H](C(=O)NCc3ccc(C(=O)NO)cc3)Cc3c([nH]c4ccccc34)[C@H]2C2CC2)cc1	48.7%
O=C(NO)c1ccc(CNC(=O)[C@H]2Cc3c([nH]c4ccccc34)[C@H](c3ccc(Cl)cc3)N2)cc1	7.44% (active)
O=C(Cn1nc(-c2ccccc2)ccc1=O)NN1C(=O)c2ccccc2C1=O	125%
OCc1[nH]nc2cc(Nc3ncc4ccc(Br)c(OC5CCC(O)CC5)c4n3)ccc12 (stereo not drawn)	2.95% (active)
COc1cc2c3c(n(CCCNCCO)c(=O)c2cc1OC)-c1nc2c(cc1C3=O)OCO2	-68.5% (active)
COc1ccc(CN2[C@H](C(=O)NCCCCCCC(=O)NO)Cc3c([nH]c4ccccc34)[C@H]2C2CC2)cc1	3.23% (active)
COc1ccc(C2N(c3ccc(Br)cc3)N=C(C(C)=O)N2[C@H]2[C@H](OC(C)=O)O[C@H](COC(C)=O)[C@@H](OC(C)=O)[C@@H]2OC(C)=O)cc1 (stereo partly drawn)	73.2%
CN1C(=O)N(C)C2SC(N/N=C/c3cccs3)=NC21 (stereo not drawn)	-54% (active)
Cc1cc(C)nc(/N=C(\N)Nc2ccc(S(=O)(=O)Nc3nc(C)cc(C)n3)cc2)n1	112%

Compound	growth
O=C(Cc1ccc2c(c1)CN(C1CCC(=O)NC1=O)C2=O)NCCc1ccccc1 (stereo not drawn)	20.1%
CCNCCCn1c2c(c3cc(OC)c(OC)cc3c1=O)C(=O)c1cc3c(nc1-2)OCO3	-90.1% (active)
O=C(CNc1nc(-c2ccccc2)cs1)Nc1ccc(Cl)cc1[N+](=O)[O-]	-31.9% (active)
Cc1ccc2nc(-c3ccc(-c4nnc(SCC(=O)Nc5ccc(Cl)cc5)o4)cc3)[nH]c2c1	24%
Cc1ccc(C(=O)NNC(=O)CSc2nc3ccccc3c(=O)[nH]2)cc1	103%
CN(C)CCNC(=O)OCCCCOc1cc(O)c2c(=O)cc(-c3ccccc3)oc2c1	-77.1% (active)
CCCCSc1nc(Nc2ccc(/C(C)=N/NC(N)=S)cc2)c(C#N)c(-c2ccccc2)n1	13.4%
O=c1[nH]c2ccccc2cc1CSc1ccc(Nc2nccc(-c3ccc4c(c3)OCO4)n2)cc1	50.7%
COc1cc2oc(-c3cccc(C(=O)Nc4ccc(Cl)cc4)c3)cc(=O)c2c(OCCNC(=O)CNC(=O)OC(C)(C)C)c1OC	98.3%
Cc1ccc2nc(-c3ccc(-c4nnc(SCC(=O)Nc5ccc(Br)cc5)o4)cc3)[nH]c2c1	82.9%
COc1ccc(CN2[C@@H](C(=O)NCc3ccc(C(=O)NO)cc3)Cc3c([nH]c4ccccc34)[C@@H]2C)cc1	11.1%
O=C(CNc1nc(-c2ccccc2)cs1)Nc1cccc(Cl)c1	32.2%
NS(=O)(=O)c1ccc(NC(=O)CSc2ccc(-c3ccc(Cl)cc3)nn2)c(Br)c1	7.69% (active)
Clc1ccc2c(N/N=C/c3c[nH]c4ccc(Br)cc34)ccnc2c1	-82.8% (active)
Cc1ccc(-c2ccc(SCC(=O)Nc3ccc(S(N)(=O)=O)cc3Br)nn2)cc1	-63.8% (active)
CC(=O)Nc1ccc(-c2cn(-c3cccc(C(=O)Nc4cccc(OC(F)(F)F)c4)c3)nn2)cn1	110%
